Values joined by “and” are separate entries in the source; they are usually repeats but may differ in a detail not shown here. Equal values may be shown once.
How the values were obtained:
Assay type in all cases: functional
[1] = target: Solute carrier family 2, facilitated glucose transporter member 1 (Homo sapiens) (UniProt P11166); test: ST_JUDE_LEISH: Cytotoxicity at 2uM final concentration against transgenic Leishmania Mexicana promastigotes LmGLUT1 that are glucose transport deficient and complemented with the human glucose transporter GLUT1. Activity is measured by DNA content using SYBR green in vitro
[2] = target: Hexose transporter 1 (Plasmodium falciparum) (UniProt O97467); test: ST_JUDE_LEISH: Cytotoxicity at 2uM final concentration against transgenic Leishmania Mexicana promastigotes LmPfHT that are glucose transport deficient and complemented with the Plasmodium falciparum hexose transporter. Activity is measured by DNA content using SYBR green in vitro
[3] = target: Glucose transporter (Leishmania mexicana) (UniProt O61059); test: ST_JUDE_LEISH: Cytotoxicity at 2uM final concentration against transgenic Leishmania Mexicana promastigotes LmGT2 that are glucose transport deficient and complemented with the L. Mexicana glucose transporter 2. Activity is measured by DNA content using SYBR green in vitro

Sequence of Solute carrier family 2, facilitated glucose transporter member 1 (Homo sapiens) (P11166 whole entry): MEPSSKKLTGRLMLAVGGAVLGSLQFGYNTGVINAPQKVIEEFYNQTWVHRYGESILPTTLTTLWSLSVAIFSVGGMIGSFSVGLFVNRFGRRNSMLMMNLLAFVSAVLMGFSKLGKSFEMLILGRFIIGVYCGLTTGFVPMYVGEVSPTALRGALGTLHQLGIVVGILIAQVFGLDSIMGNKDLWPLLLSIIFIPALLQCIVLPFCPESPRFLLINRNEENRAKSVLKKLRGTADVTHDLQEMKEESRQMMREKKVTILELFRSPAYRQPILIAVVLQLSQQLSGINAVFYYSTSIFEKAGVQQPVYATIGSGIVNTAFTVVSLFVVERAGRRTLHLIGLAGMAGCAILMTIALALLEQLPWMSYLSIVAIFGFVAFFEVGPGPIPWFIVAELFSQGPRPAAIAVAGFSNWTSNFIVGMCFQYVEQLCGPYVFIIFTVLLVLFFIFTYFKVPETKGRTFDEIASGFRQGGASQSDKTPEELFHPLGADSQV

Row | SMILES | inhibition [1] | inhibition [2] | inhibition [3]
1 | CC(C)(C)c1ccccc1OCCCON1C(=N)N=C(N)NC1(C)C | 38% | 59.3% | 37.1%
2 | OCCN1CCN(Cc2cccc(-c3cccc(-c4nc5cc(F)ccc5[nH]4)c3)c2)CC1 | 0.05% | 1.75% | -0.17%
3 | CN=c1nc(NN=Cc2ccccc2Cl)[nH]c(=Nc2cccc(C(F)(F)F)c2)[nH]1 | 8.53% | 8.1% | 4.76%
4 | CCN1CCN(c2cc(C)c3cc(NC(=O)c4ccc(OC)c(OC)c4)ccc3n2)CC1 | 0.58% | 0.53% | 0.24%
5 | Cc1[nH]c(C)c(-c2ccc(OCCCCSc3ccncc3)cc2)c(=O)c1Br | 8.71% | 6.45% | 8.94%
6 | O=C(/C=C/c1ccc(Cl)c(Cl)c1)NCCCCCN1CC[C@H](NC(=O)c2ccc3c(c2)OCO3)C1 | 5.7% | 5.13% | 3.74%
7 | COc1cc2nc(N3CCC(CNC(=O)c4ccc(NC(=O)c5ccc(Cl)cc5)cc4)CC3)nc(N)c2cc1OC | 0.04% | 0.98% | 0.86%
8 | O=C(Nc1ccc(Cl)c(C(F)(F)F)c1)c1ccc(C(=O)Nc2ccc(Cl)c(C(F)(F)F)c2)cc1 | -2.43% | 1.08% | 0.39%
9 | COC(=O)c1cccc(CNCc2ccc(-c3cccc(-c4nc5cc(C(F)(F)F)ccc5[nH]4)c3)cc2)c1 | 11.9% | 11% | 11.5%
10 | COc1ccc2c(=NN=CC=Cc3ccccc3)cc(C)[nH]c2c1 | 0.78% | 4.29% | 3.21%
11 | COc1ccc2c(NN=Cc3ccc(N(C)C)cc3)ccnc2c1 | 10.8% | 10.8% | 8.44%
12 | Oc1ccc2c(c1NCC1CCCCC1)CCCC2 | 2.5% | 2.89% | 1.57%
13 | Cc1cc(OCc2ccccc2)c(OCc2ccccc2)cc1C(O)CN(C)Cc1ccccc1 (stereo not drawn) | 0.44% | 1.08% | -0.1%
14 | Cc1ccc(C2(CN3CCC(NC(=O)c4n[nH]cc4Cl)CC3)CCCCC2)cc1 | -1.34% | 0.31% | -0.37%
15 | CC(C)COc1ccc(Cl)cc1Cc1ccc(-c2nc3cc(CCN(C)C)ccc3[nH]2)o1 | 2.44% | 4.3% | 3.29%
16 | O=S(=O)(c1c(Cl)cc(Cl)cc1Cl)N1CCCCC(c2ccc(C(F)(F)F)cc2)=N1 | 5.69% | 8.89% | 6.28%
17 | CC(=O)c1cccc2c(NC(=O)Nc3ccc4nccc(N5CCN(C)CC5)c4c3)cccc12 | 7.67% | 6.04% | 7.35%
18 | c1ccc2c(NCCc3c[nH]cn3)c3ccccc3nc2c1 | 0.58% | 4.05% | 2.23%
19 | CCN1CCN(c2cc(C)c3cc(NC(=O)c4cncc(Br)c4)ccc3n2)CC1 | -0.07% | -1.3% | -2.43%
20 | O=C(Nc1cccc(CN2CCCN(Cc3ccc(O)cc3)CC2)c1)c1cc(F)cc(F)c1 | 3.19% | 1.64% | -5.2%
21 | CCOc1cccc(C(=O)Nc2cccc(CN3CCCN(Cc4ccc(O)cc4)CC3)c2)c1 | 3.17% | 3.14% | 5.38%
22 | Oc1ccc2[nH]cc(C3CCN(CCCNCc4ccc(-c5ccccc5)cc4)CC3)c2c1 | 5.26% | 8.52% | 2.61%
23 | CC(=O)Nc1nc(N)c2c(ccc3c2ccn3CC(C)C)n1 | -2.54% | -0.46% | -0.95%
24 | O=C(NCC1CN(Cc2ccc(N3CCCC3)o2)CCCO1)c1ccc2c(c1)OCO2 (stereo not drawn) | -0.31% | 0.65% | 2.95%

Row | SMILES | inhibition [1] | inhibition [2] | inhibition [3]
25 | COc1cc2c(cc1S(=O)(=O)c1ccc(NC(=O)c3cc4ccccc4s3)cc1)CCN(C)CC2 | -1.48% | 3.2% | 1.94%
26 | O=c1cc(NCCCNCc2cn(S(=O)(=O)c3ccccc3)c3ccccc23)[nH]c2ccccc12 | -0.4% | -0.55% | -0.88%
27 | O=C1C(c2ccccc2)=C(Nc2cccc(OC(F)(F)C(F)F)c2)c2ccccc21 | 5.8% | 4.03% | 1.33%
28 | COc1cc(CCOc2c(C)nc(N)nc2N)cc(OC)c1OC | -0.69% | 0.7% | -0.41%
29 | CC(C)c1ccc(Cn2cc(-c3ccncc3)c3cc(OCc4ccccc4)ccc32)cc1 | 0.76% | 0.58% | 2.49%
30 | NC(=O)c1ccc(C(=O)Nc2cccc(-c3csc(-c4nc5ccccc5[nH]4)c3)c2)cc1 | 9.88% | 8.58% | 8.06%
31 | CCc1ccnc2c(N3CCCC3=O)cc(C(=O)N[C@@H](Cc3ccccc3)[C@H](O)CNC3CCOCC3)cc12 | 3.63% | 0.4% | 0.64%
32 | COc1cc(OC)cc(C(=O)Nc2nc(-c3ccccn3)cs2)c1 | 7.32% | 14.4% | 7.57%
33 | O=C(c1ccc(-c2ccccn2)s1)N1CCc2cc3nccc(N4CCN5CCC[C@H]5C4)c3cc21 | 8.55% | 8.34% | 8.66%
34 | COc1ccc(-c2cnc3[nH]cc(-c4ccc(C(=O)O)c(C)c4)c3c2)cn1 | 0.31% | -0.48% | 0.32%
35 | COc1ccc(-c2cnc3[nH]cc(-c4ccc(C(=O)O)cc4)c3c2)cn1 | -1.03% | 5.94% | 0.18%
36 | CC(=Nc1ccc(Cl)c(Cl)c1)N(C)C | 0.17% | 0.54% | 0.02%
37 | CCN1CCC(N(Cc2ccc(-c3ccc(C(F)(F)F)cc3)o2)C(=O)Cn2c(CCc3cccc(F)c3F)nc(=O)c3ccccc32)CC1 | 11.3% | 10.6% | 11.7%
38 | COc1ccc2nccc([C@@H](O)CN3CCC(NCc4cc5cc([N+](=O)[O-])ccc5[nH]4)CC3)c2c1 | 8.79% | 6.38% | 4.29%
39 | COc1ccc(CN2CCCN(Cc3cccc(NC(=O)c4cc5ccccc5s4)c3)CC2)cc1 | 0.39% | -0.1% | -1.39%
40 | O=C(/C=C/c1ccc(Cl)c(Cl)c1)NCCCCCCN1CCCN(C(=O)Nc2ccc(C(F)(F)F)cc2)CC1 | 2.54% | 2.95% | 2.88%
41 | COc1ccc2ccccc2c1C=NN=c1cc(C)[nH]c2cc(C(F)(F)F)ccc12 | 10.2% | 8.24% | 6.68%
42 | CC1CN(c2cnn(Cc3ccc(NC(=O)Nc4ccc(F)cc4[N+](=O)[O-])cc3)c(=O)c2Cl)CC(C)N1 (stereo not drawn) | 2.34% | 1.28% | 2.58%
43 | COc1cccc(OC2CCN(C(=O)c3ccc(-c4ccc(N5CCCC5=O)cc4C)cc3)CC2)c1 | 1.4% | 0.88% | 3.06%
44 | COc1ccc2nccc([C@@H](O)CN3CCC(NCc4nc5c(cc4Cl)SCC(=O)N5)C(F)C3)c2c1 (stereo partly drawn) | 2.28% and 11.3% | 2.07% and 9.64% | 1.15% and 6.72%
45 | Cc1cc(N[C@@H](Cc2ccccc2)C(=O)NCc2cccc(F)c2)nc(NCCCOC(C)C)n1 | 0.45% | 1.37% | 1.72%
46 | COc1cc(C(=O)N2CCN(C(C)C)CC2)ccc1CN(C)CCCN1CCN(c2cccc(Cl)c2Cl)CC1 | 0.76% | 0.33% | 0.31%
47 | O=C(Nc1ccc2nccc(N3CCN4CCC[C@H]4C3)c2c1)c1ccc(Cl)c(Cl)c1 | 1.13% | 1.72% | -1.03%
48 | c1cc(-c2ccc(CNCc3ccsc3)cc2)cc(-c2nc3ccccc3[nH]2)c1 | 1.08% | 3.56% | -2.01%

Row | SMILES | inhibition [1] | inhibition [2] | inhibition [3]
49 | NS(=O)(=O)c1cccc(-c2ccc3nccc(-c4cccc(S(N)(=O)=O)c4)c3c2)c1 | 2.86% | 0.59% | -1.04%
50 | O=C(Nc1ccc(-c2csc(-c3nc4ccccc4[nH]3)c2)cc1)Nc1ccc(Cl)c(Cl)c1 | 1.35% | 1.35% | -1.48%
51 | CN(CCN(C)CC(O)c1ccc(Cl)c(Cl)c1)CC(O)c1ccc(Cl)c(Cl)c1 (stereo not drawn) | 11.5% | 9.66% | 9.87%
52 | Cc1cc(N2CCCC2)nc(Nc2ccc(NC(=O)C(C)(C)C)cc2)n1 | 0.4% | 2.7% | -0.65%
53 | CN1CCC=C(C(=O)NCC(C)(C)c2nc(-c3ccc(Cl)c(O)c3)c(-c3ccncc3)[nH]2)C1 | 6.76% | 9.88% | 7.7%
54 | CNc1c2c(nc3ccc(NC(=O)CCCCCCc4ccccc4)cc13)CCCC2 | 5.72% | 8.7% | 4.32%
55 | COc1ccc(NC(=O)c2ccc(-c3nc(-c4cccc(C(F)(F)F)c4)cs3)cc2)cc1N1CCN(C)CC1 | 0.87% | 1.59% | 2.01%
56 | Cc1cc(N2CCCC2)nc(Nc2ccc(NC(=O)c3ccco3)cc2)n1 | 0.47% | 3.07% | -0.1%
57 | Nc1c(Cl)cc(C(O)CNCCCCCOCCCc2ccc3ncccc3c2)cc1Cl (stereo not drawn) | 5.88% | 5.02% | 4.94%
58 | CO/C(=C\C=C\c1cc2cc(Cl)c(Cl)cc2[nH]1)C(=O)NC1CC2CCCC(C1)N2C (stereo not drawn) | 1.7% | 0.66% | 5.12%
59 | Cn1ncc2c3c(CCN4CCC(NCc5cc6c(cn5)OCC6)CC4)c(Cl)cnc3ccc21 | 0.52% | 0.99% | 0.05%
60 | O=C(N[C@H]1CCN(Cc2ccc(OCCN3CCNCC3)c(Br)c2)C1)c1ccc(Cl)c(Cl)c1 | 0.35% | 0.16% | 1.51%
61 | Cc1cc(N[C@@H](Cc2ccccc2)C(=O)NCc2cccc(F)c2)nc(NCCc2cccs2)n1 | 2.6% | 2.99% | 2.23%
62 | CN1CCN(C(C(=O)NCc2cc(Cl)cc(Cl)c2)c2ccccc2-c2ccsc2)CC1 (stereo not drawn) | 4.67% | 5.51% | 4.6%
63 | CCCc1cc(N2CCC(N3CCCC3)CC2)nc(Nc2ccc(Cl)cc2)n1 | -1.71% | 2.3% | 0.85%
64 | CCCCCC(C)N/C(=N/c1ccccc1Br)Nc1ccc([N+](=O)[O-])cc1O (stereo not drawn) | 1.52% | 1.7% | 0.95%
65 | COc1ccc(NC(=O)C2c3ccccc3C(=O)N(CC(C)C)C2c2cccs2)cc1OC (stereo not drawn) | -0.36% | 0.34% | 0.28%
66 | O=C(N[C@@H](Cc1ccccc1)C(=O)NCCN1CCCCC1)c1ccc(O)c(-c2cccc(C(F)(F)F)c2)c1 | 2.63% | 1.38% | 2.46%
67 | O=C(Nc1ccc(Cl)c(C(F)(F)F)c1)N[C@H]1CCN(CCCCCNC(=O)C2CC2c2ccc(Cl)c(Cl)c2)C1 (stereo partly drawn) | -1.57% | 1.02% | -0.67%
68 | COc1cccc2sc(Nc3nc(-c4ccccn4)cs3)nc12 | 0.13% | 1.96% | 2.52%
69 | CC(C)C[C@H](Nc1ccnc(NCC2CCCCC2)n1)C(=O)Nc1ccccc1 | 3.81% | 3.97% | 3.2%
70 | Cc1cc(Cl)c(S(=O)(=O)NC2CCCC2)cc1OCC(=O)NC1CCCCC1 | 3.49% | 2.41% | 3.8%
71 | COC(=O)C1=CNC=C(C(=O)OC)C1c1ccc(Cl)c([N+](=O)[O-])c1 | 10.8% | 8.44% | 6.42%

Reference: ChEMBL document CHEMBL3433997, “St. Jude Leishmania screening dataset” (2016)
